From PubChem
Only a selection was taken, and hits are over-represented in it overall.
ROS inducer: cancer cell ROS induction. U2OS ROS induction, H2DCF-DA fluorescence. hit rate 2% among 46,000. AID 624156. ROS induction (% of piperlongumine), % at 10 µM; in the data active = ROS induction above about 79%, passing the limit was not always enough; inconclusive = no clear call, values can overlap the other calls
NOMO-1 viab: STK33 inhibitor candidate reducing NOMO-1 cell viability | AID 2330 | hit rate 7.5% among 37,000 | NOMO-1 AML viability, CellTiter-Glo luminescence, 72 h | inhibition, % (no concentration beside the values); in the data active = inhibition above about 80%; inconclusive = no clear call, values can overlap the other calls
Hits are given with their value; . = inactive; ? = inconclusive; / = no result shown.

SMILES	ROS inducer	NOMO-1 viab
C[C@H]1CN([C@@H](C)CO)C(=O)c2cc(NC(=O)Nc3ccc(C(F)(F)F)cc3)ccc2O[C@@H]1CN(C)Cc1ccc(-c2ccccc2)cc1	.	107.5
C[C@@H]1CN([C@H](C)CO)C(=O)Cc2cc(NC(=O)Nc3ccc(C(F)(F)F)cc3)ccc2O[C@@H]1CN(C)C(=O)NC1CCCCC1	.	112
C[C@H]1CN([C@@H](C)CO)C(=O)c2cccc(NC(=O)c3nc4ccccc4s3)c2O[C@H]1CN(C)Cc1ccc(Cl)c(Cl)c1	.	96.3
Cc1ccc(NC(=O)c2ccc(OC(C)C(=O)Nc3ccccc3)cc2)cc1 (stereo not drawn)	/	.
C=CC[C@]1(C(=O)NCc2ccccc2)N=C(c2ccc(OCCCO)cc2)O[C@H]1c1ccccc1	.	/
COc1cccc2cc(C(=O)CC3(O)C(=O)N(Cc4ccccc4)c4ccc(Br)cc43)c(=O)oc12 (stereo not drawn)	?	127
O=C1C(=O)N(CCN2CCOCC2)C(c2ccccn2)C1C(=O)c1cccs1 (stereo not drawn)	/	.
C[C@H]1CN([C@@H](C)CO)C(=O)Cc2cc(NC(=O)CCCN(C)C)ccc2O[C@@H]1CN(C)CC1CCCCC1	.	.
COc1ccc(C)cc1N(CC(=O)Nc1c(C)cc(C)cc1C)S(C)(=O)=O	.	.
COc1ccc(NC(=O)N(C)C[C@@H]2OCCCC[C@@H](C)Oc3ccc(NC(=O)CCCCCC(=O)Nc4ccccc4N)cc3C(=O)N([C@H](C)CO)C[C@@H]2C)cc1	.	.
O=C(CSc1ncnc2sc3c(c12)CCCCC3)NCC1CCCO1 (stereo not drawn)	.	.
CCN(CC(=O)Nc1cccc(C(C)=O)c1)S(=O)(=O)c1ccc(Cl)cc1	/	.
Cc1c(Cl)cccc1NC(=O)CN(c1cccc(F)c1)S(C)(=O)=O	.	.
Cc1cc(C)c(COc2ccc3c(c2C)OC(C)(C)CC3=O)c(C)c1	.	.
C[C@@H]1CN([C@H](C)CO)C(=O)Cc2cc(NC(=O)Nc3ccc(C(F)(F)F)cc3)ccc2O[C@H]1CN(C)Cc1ccc(C(=O)O)cc1	.	.
C[C@H]1CN([C@@H](C)CO)C(=O)c2cc(NC(=O)Nc3ccc(F)cc3)ccc2O[C@H]1CN(C)Cc1ccccc1	.	.
CCOC(=O)c1c(SC)nc2ccc(Cl)cc2c1N1CCOCC1	.	/
NC(=NC(=O)c1ccc(OCC(F)(F)F)nc1)c1ccc(C(F)(F)F)cc1	.	.
C[C@@H]1CN([C@H](C)CO)C(=O)Cc2cc(NC(=O)Cc3ccccc3)ccc2O[C@H]1CN(C)Cc1ccc2c(c1)OCO2	.	.
C[C@H](CO)N1C[C@H](C)[C@H](CN(C)CC2CCCCC2)Oc2ccc(NC(=O)Nc3cccc4ccccc34)cc2CC1=O	.	99
Cc1nc(-c2ccccc2)sc1C(=O)Sc1ccc(Cl)cc1	.	/
C/C=C(\C)C(=O)OC1C(OC(=O)/C=C(/C)CC(=O)O)C2(CO)C(O)CC3(C)C(=CCC4C5(C)CCC(OC6OC(C(=O)O)C(O)C(OC7OC(C)C(O)C(OC8OC(CO)C(O)C(O)C8O)C7O)C6O)C(C)(C)C5CCC43C)C2CC1(C)C (stereo not drawn)	.	122
Cn1cc(C2=C(c3cn(CCCSC(=N)N)c4ccccc34)C(=O)NC2=O)c2ccccc21	75.8	141.6
COc1ccc(OC)c(-n2c(CNC3CCN(Cc4ccccc4)CC3)nc3ccccc3c2=O)c1	/	90
Cc1noc(C)c1S(=O)(=O)N(C)C[C@H]1Oc2ccc(NC(=O)Nc3ccc(C(F)(F)F)cc3)cc2CC(=O)N([C@@H](C)CO)C[C@H]1C	.	91.7
SMILES	ROS inducer	NOMO-1 viab
Cc1ccn(CN2CCN(Cn3ccc(C)n3)C2=S)n1	.	.
C[C@H]1CN([C@@H](C)CO)C(=O)c2cccc(NC(=O)c3nc4ccccc4s3)c2O[C@H]1CN(C)Cc1ccc(Oc2ccccc2)cc1	94.6	.
C[C@H]1CN([C@@H](C)CO)C(=O)Cc2cc(NC(=O)Nc3ccc(F)cc3)ccc2O[C@H]1CN(C)CC1CCCCC1	.	105
Cc1noc(C)c1NC(=O)N(C)C[C@@H]1Oc2ccc(NS(=O)(=O)c3ccccc3)cc2C(=O)N([C@H](C)CO)C[C@H]1C	.	.
C[C@@H]1CN([C@H](C)CO)C(=O)Cc2cc(N(C)C)ccc2O[C@H]1CN(C)Cc1ccc(C(=O)Nc2ccccc2N)cc1	.	126.9
C[C@@H]1CN([C@H](C)CO)C(=O)c2cccc(NC(=O)c3nc4ccccc4s3)c2O[C@H]1CN(C)Cc1ccc(C(F)(F)F)cc1	.	100.6
COc1ccc(NC(=O)c2ccco2)cc1NC(=O)COc1cc(C)c(Cl)c(C)c1	.	96
C[C@@H]1CN([C@@H](C)CO)C(=O)Cc2cc(NC(=O)C3CCCCC3)ccc2O[C@@H]1CN(C)C(=O)Nc1ccc2c(c1)OCO2	.	.
C[C@H]1CN([C@@H](C)CO)C(=O)c2cc(NS(=O)(=O)c3ccc(F)cc3)ccc2O[C@H]1CN(C)C(=O)NC1CCCCC1	.	.
C[C@H]1CN([C@@H](C)CO)C(=O)c2cccc(NC(=O)Nc3ccccc3)c2O[C@@H]1CN(C)Cc1ccccc1	.	.
C[C@@H]1CCCCO[C@@H](CN(C)Cc2ccc(Cl)c(Cl)c2)[C@@H](C)CN([C@H](C)CO)C(=O)c2cc(NS(=O)(=O)c3ccc(Cl)cc3)ccc2O1	.	.
C/C(=C/CO)CC[C@@H]1[C@@](C)(O)CCC2C(C)(C)CCC[C@]21C (stereo partly drawn)	.	101
COc1cc(C(=O)O)cc(OC)c1O	.	.
N#Cc1ccc(Sc2ccc(Cl)cc2)nc1	.	/
C[C@H](CO)N1C[C@H](C)[C@@H](CN(C)S(=O)(=O)c2ccccc2)Oc2c(NC(=O)c3nc4ccccc4s3)cccc2C1=O	.	.
C[C@H](CO)N1C[C@H](C)[C@@H](CN(C)Cc2ccc(Cl)c(Cl)c2)Oc2c(NC(=O)Nc3ccc(C(F)(F)F)cc3)cccc2C1=O	.	109
C[C@@H]1CN([C@H](C)CO)C(=O)c2cc(NC(=O)Nc3cccc4ccccc34)ccc2O[C@H]1CN(C)Cc1ccc(Cl)c(Cl)c1	.	112
CC1(C)CC[C@]2(C(=O)O[C@@H]3O[C@H](CO)[C@@H](O)[C@H](O)[C@H]3O)CC[C@]3(C)C(=CCC4[C@@]5(C)CC[C@H](O[C@@H]6O[C@H](CO)[C@@H](O)[C@H](O[C@@H]7O[C@H](CO)[C@@H](O)[C@H](O)[C@H]7O)[C@H]6O[C@@H]6O[C@H](CO)[C@H](O)[C@H](O)[C@H]6O)C(C)(C)C5CC[C@]43C)[C@@H]2C1 (stereo partly drawn)	.	/
CCc1cccc(C)c1NC(=O)CSc1n[nH]c(-c2ccccc2Cl)n1	.	.
C/C1=C/CC/C(CO)=C\[C@H]2OC(=O)C(CN3CCCC3C(=O)O)[C@@H]2[C@@H](OC(=O)C(C)CO)C1 (stereo partly drawn)	132	/
Cc1ccc(S(=O)(=O)N(C)C[C@@H]2OCCCC[C@@H](C)Oc3ccc(NC(=O)CCC(F)(F)F)cc3C(=O)N([C@H](C)CO)C[C@@H]2C)cc1	.	.
Cc1nnc(SCC(=O)Nc2cccc(C(F)(F)F)c2)s1	.	.
Cc1ccc(S(=O)(=O)N2CCc3ccccc3C2)cc1	.	/
COc1ccc(NC(=O)c2ccc(N(C)S(=O)(=O)c3ccc(OC)c(OC)c3)cc2)cc1OC	.	.
